Results reported in PubChem BioAssay AID1159580 (chemical genetic matrix, 2015).
“And” between values parts separate entries of the source, which are not always exact repeats. Identical values can stand only once. Among all 5,500 compounds or so, about 2,000 (36%) were called active. Roughly 18% stayed inconclusive and do not appear here. Cut-off read from the data, not from the text of the source: active = normalized growth mostly below about 0.91 (no sharp cut-off); inconclusive = no clear call, values can overlap the other calls; inactive = mostly above about 0.92. The list shows a part of the results.

Test: chemical genetic growth profiling, strain panel (AID 1159580);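 note: tested at 20 µM; growth read once vehicle control cultures reached saturation at 30 °C; 1 = growth at the plate median or of vehicle wells; lower values mean less growth of the strain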
Conditions: S. cerevisiae deletion strains, growth OD

Measured: normalized growth

Nc1ccc(S(=O)(=O)c2ccc(N)cc2)cc1
inactive: locus YAL013W, strain DEP1, stronger effect = lower value 1.01 | locus YAL021C, strain ccr4, stronger effect = lower value 0.99 | locus YAL026C, strain drs2, stronger effect = lower value 1 | locus YAL030W, strain snc1, stronger effect = lower value 0.976 | locus YBL061C, strain skt5, stronger effect = lower value 0.993 | locus YBR009C, strain hhf1, stronger effect = lower value 1 | locus YBR021W, strain FUR4, stronger effect = lower value 1.04 | locus YBR023C, strain chs3, stronger effect = lower value 0.979 | locus YBR171W, strain sec66, stronger effect = lower value 1 | locus YBR229C, strain ROT2, stronger effect = lower value 1.01 | locus YBR231C, strain swc5, stronger effect = lower value 0.975 | locus YBR279W, strain paf1, stronger effect = lower value 0.983 | locus YCL011C, strain gbp2, stronger effect = lower value 0.999 | locus YCL016C, strain dcc1, stronger effect = lower value 0.997 | locus YCL029C, strain bik1, stronger effect = lower value 1.03 | locus YCL069W, strain vba3, stronger effect = lower value 1.01 | locus YCR088W, strain abp1, stronger effect = lower value 1.01 | locus YDL005C, strain med2, stronger effect = lower value 0.98 | locus YDL035C, strain GPR1, stronger effect = lower value 1.03 | locus YDL040C, strain nat1, stronger effect = lower value 0.991 | locus YDL074C, strain BRE1, stronger effect = lower value 1.02 | locus YDL101C, strain DUN1, stronger effect = lower value 1.02 | locus YDL134C, strain PPH21, stronger effect = lower value 1.02 | locus YDL185W, strain tfp1, stronger effect = lower value 1.02 | locus YDL192W, strain arf1, stronger effect = lower value 1.01 | locus YDR001C, strain nth1, stronger effect = lower value 1 | locus YDR069C, strain doa4, stronger effect = lower value 0.987 | locus YDR101C, strain arx1, stronger effect = lower value 0.987 | locus YDR137W, strain rgp1, stronger effect = lower value 1.01 | locus YDR159W, strain sac3, stronger effect = lower value 0.979 | locus YDR162C, strain NBP2, stronger effect = lower value 1.04 | locus YDR195W, strain ref2 0.939 | locus YDR297W, strain sur2, stronger effect = lower value 0.996 | locus YDR318W, strain mcm21, stronger effect = lower value 1.01 | locus YDR334W, strain swr1, stronger effect = lower value 0.986 | locus YDR335W, strain msn5, stronger effect = lower value 1 | locus YDR388W, stronger effect = lower value 1 | locus YDR392W, strain spt3, stronger effect = lower value 0.992 | locus YDR502C, strain sam2, stronger effect = lower value 1 | locus YEL003W, strain gim4, stronger effect = lower value 1.01 | locus YEL037C, strain rad23, stronger effect = lower value 1.01 | locus YEL061C, strain CIN8 (second series), stronger effect = lower value 1 | locus YEL061C, strain CIN8, stronger effect = lower value 1.01 | locus YER015W, strain faa2, stronger effect = lower value 0.999 | locus YER016W, strain bim1, stronger effect = lower value 0.991 | locus YER110C, stronger effect = lower value 0.993 | locus YER111C, strain swi4, stronger effect = lower value 1.02 | locus YER155C, strain BEM2 (second series), stronger effect = lower value 0.954 | locus YER155C, strain BEM2, stronger effect = lower value 1.02 | locus YER167W, strain BCK2, stronger effect = lower value 1.02 | locus YFR010W, strain ubp6, stronger effect = lower value 0.988 | locus YGL078C, strain dbp3, stronger effect = lower value 0.993 | locus YGL086W, strain mad1, stronger effect = lower value 1 | locus YGL167C, strain pmr1, stronger effect = lower value 0.995 | locus YGL173C, strain kem1, stronger effect = lower value 0.979 | locus YGL227W, strain vid30, stronger effect = lower value 1.01 | locus YGL240W, strain doc1, stronger effect = lower value 0.988 | locus YGL248W, strain PDE1, stronger effect = lower value 1.02 | locus YGL253W, strain hxk2, stronger effect = lower value 0.99 | locus YGR135W, strain pre9, stronger effect = lower value 1.01 | locus YGR229C, strain SMI1, stronger effect = lower value 1.03 | locus YGR252W, strain gcn5, stronger effect = lower value 1.01 | locus YHR013C, strain ard1, stronger effect = lower value 0.973 | locus YHR027C, strain rpn1, stronger effect = lower value 0.991 | locus YHR030C, strain SLT2, stronger effect = lower value 1.02 and 1.01 | locus YHR079C, strain IRE1 (second series), stronger effect = lower value 1.01 | locus YHR079C, strain IRE1, stronger effect = lower value 1.03 | locus YHR094C, strain hxt1, stronger effect = lower value 1.01 | locus YHR129C, strain ARP1, stronger effect = lower value 1.01 | locus YHR142W, strain chs7, stronger effect = lower value 1.01 | locus YHR200W, strain rpn10, stronger effect = lower value 1 | locus YIL066C, strain RNR3, stronger effect = lower value 1.02 | locus YIL073C, strain SPO22, stronger effect = lower value 1.03 | locus YIL125W, strain kgd1, stronger effect = lower value 1.01 | locus YIR030C, strain dcg1, stronger effect = lower value 1.01 | locus YJL092W, strain hpr5, stronger effect = lower value 0.998 | locus YJL095W, strain BCK1 (second series), stronger effect = lower value 0.983 | locus YJL095W, strain BCK1, stronger effect = lower value 1.02 and 1.03 | locus YJL115W, strain asf1, stronger effect = lower value 1 | locus YJL129C, strain trk1, stronger effect = lower value 0.991 | locus YJL134W, strain LCB3, stronger effect = lower value 1.03 | locus YJL154C, strain vps35, stronger effect = lower value 0.987 | locus YJL164C, strain tpk1, stronger effect = lower value 0.987 | locus YJL166W, strain qcr8, stronger effect = lower value 1 | locus YJL168C, strain set2, stronger effect = lower value 0.996 | locus YJL187C, strain SWE1 (second series), stronger effect = lower value 1.01 | locus YJL187C, strain SWE1, stronger effect = lower value 1 | locus YJR043C, strain POL32, stronger effect = lower value 1.01 | locus YJR066W, strain TOR1, stronger effect = lower value 0.98 | locus YJR075W, strain HOC1, stronger effect = lower value 1.02 | locus YKL009W, strain mrt4, stronger effect = lower value 0.988 | locus YKL068W, stronger effect = lower value 1.01 | locus YKL085W, strain MDH1 (second series), stronger effect = lower value 1.01 | locus YKL085W, strain MDH1, stronger effect = lower value 1.01 | locus YKL160W, strain elf1, stronger effect = lower value 0.988 | locus YKR001C, strain vps1, stronger effect = lower value 0.994 | locus YKR026C, strain gcn3, stronger effect = lower value 0.99 | locus YKR091W, strain srl3, stronger effect = lower value 1 | locus YLL001W, strain dnm1, stronger effect = lower value 0.991 | locus YLL026W, stronger effect = lower value 0.987 | locus YLL041C, strain sdh2, stronger effect = lower value 1.01 | locus YLR027C, strain aat2, stronger effect = lower value 1 | locus YLR039C, strain RIC1, stronger effect = lower value 0.972 | locus YLR058C, strain SHM2, stronger effect = lower value 1.02 | locus YLR102C, strain apc9, stronger effect = lower value 1.01 | locus YLR113W, strain HOG1, stronger effect = lower value 1.05 | locus YLR221C, strain rsa3, stronger effect = lower value 0.984 | locus YLR258W, strain gsy2, stronger effect = lower value 0.999 | locus YLR262C, strain YPT6 (second series), stronger effect = lower value 0.966 | locus YLR262C, strain YPT6, stronger effect = lower value 1.02 | locus YLR268W, strain sec22, stronger effect = lower value 1.01 | locus YLR320W, strain mms22, stronger effect = lower value 0.995 | locus YLR330W, strain CHS5, stronger effect = lower value 1.02 | locus YLR342W, strain FKS1 (second series), stronger effect = lower value 1.03 | locus YLR342W, strain FKS1, stronger effect = lower value 0.996 | locus YLR357W, strain rsc2, stronger effect = lower value 0.969 | locus YLR370C, strain arc18, stronger effect = lower value 0.992 | locus YLR371W, strain rom2, stronger effect = lower value 1.01 | locus YLR384C, strain iki3, stronger effect = lower value 0.987 | locus YLR418C, strain cdc73, stronger effect = lower value 1 | locus YML016C, strain PPZ1, stronger effect = lower value 1.01 | locus YML032C, strain rad52, stronger effect = lower value 0.999 | locus YML120C, strain ndi1, stronger effect = lower value 0.999 | locus YML124C, strain tub3, stronger effect = lower value 1.02 | locus YMR058W, strain fet3, stronger effect = lower value 1 | locus YMR078C, strain ctf18, stronger effect = lower value 1.01 | locus YMR125W, strain sto1, stronger effect = lower value 1 | locus YMR129W, stronger effect = lower value 0.996 | locus YMR205C, strain PFK2, stronger effect = lower value 0.976 | locus YMR223W, strain ubp8, stronger effect = lower value 0.994 | locus YMR231W, strain pep5, stronger effect = lower value 0.986 | locus YMR263W, strain SAP30, stronger effect = lower value 1.01 | locus YMR307W, strain GAS1, stronger effect = lower value 1.08 | locus YNL067W, strain RPL9B, stronger effect = lower value 1.02 | locus YNL071W, strain lat1, stronger effect = lower value 0.997 | locus YNL153C, strain GIM3, stronger effect = lower value 1.01 | locus YNL183C, strain NPR1, stronger effect = lower value 0.98 | locus YNL209W, strain ssb2, stronger effect = lower value 1 | locus YNL233W, strain BNI4, stronger effect = lower value 1.02 | locus YNL248C, strain rpa49, stronger effect = lower value 0.951 | locus YNL250W, strain rad50, stronger effect = lower value 0.985 | locus YNL271C, strain bni1, stronger effect = lower value 0.995 | locus YNL298W, strain CLA4, stronger effect = lower value 1 | locus YNL307C, strain MCK1, stronger effect = lower value 1 | locus YNL322C, strain KRE1 (second series), stronger effect = lower value 1 | locus YNR049C, strain mso1, stronger effect = lower value 1 | locus YNR052C, strain pop2, stronger effect = lower value 1.01 | locus YOL012C, strain htz1 0.692 | locus YOL147C, strain pex11, stronger effect = lower value 1.01 | locus YOR001W, strain rrp6, stronger effect = lower value 0.998 | locus YOR061W, strain CKA2, stronger effect = lower value 1.02 | locus YOR069W, strain VPS5, stronger effect = lower value 1.01 | locus YOR070C, strain gyp1, stronger effect = lower value 0.992 | locus YOR080W, strain dia2, stronger effect = lower value 0.984 | locus YOR083W, strain WHI5, stronger effect = lower value 0.984 | locus YOR106W, strain vam3, stronger effect = lower value 1.01 | locus YOR136W, strain idh2, stronger effect = lower value 1 | locus YOR144C, strain elg1, stronger effect = lower value 1.01 | locus YOR184W, strain ser1, stronger effect = lower value 1.02 | locus YOR231W, strain MKK1, stronger effect = lower value 1.04 | locus YOR265W, strain rbl2, stronger effect = lower value 0.987 | locus YOR270C, strain vph1, stronger effect = lower value 1.05 | locus YOR290C, strain snf2, stronger effect = lower value 0.99 | locus YOR316C, strain cot1, stronger effect = lower value 1 | locus YPL051W, strain arl3, stronger effect = lower value 0.977 | locus YPL055C, strain LGE1, stronger effect = lower value 1.03 | locus YPL078C, strain atp4, stronger effect = lower value 0.998 | locus YPL106C, strain sse1, stronger effect = lower value 0.984 | locus YPL240C, strain hsp82, stronger effect = lower value 0.991 | locus YPL241C, strain CIN2, stronger effect = lower value 1.01 | locus YPL256C, strain CLN2, stronger effect = lower value 1.02 | locus YPR119W, strain clb2, stronger effect = lower value 1.01 | locus YPR141C, strain kar3, stronger effect = lower value 1.02 | locus YPR163C, strain tif3, stronger effect = lower value 1.01 | locus YPR167C, strain met16, stronger effect = lower value 1.01 | strain wtn01, stronger effect = lower value 0.983
